Measured values taken from PubChem BioAssay AID493248 (Broad Institute, 2011).
The campaign covered roughly 2,300 compounds. About 1,400 (61%) were called active. About 7% were inconclusive and are not listed. No rule for the calls is given here. The set was probably picked from earlier hits. Only a sample is shown. Measured potencies and affinities stand elsewhere.

What follows are compounds tested against FAD-linked sulfhydryl oxidase ALR (Homo sapiens) (UniProt P55789) (assay: ALR-catalysed DTT oxidation blockers – biochemical, H2O2 detection, luminescence, cherry-pick, dose response (AID 493248)). Settings: purified ALR, H2O2 HRP-luminol luminescence; at 10 µM (top of the series).
Sequence of FAD-linked sulfhydryl oxidase ALR (Homo sapiens) (P55789 whole entry, looked up): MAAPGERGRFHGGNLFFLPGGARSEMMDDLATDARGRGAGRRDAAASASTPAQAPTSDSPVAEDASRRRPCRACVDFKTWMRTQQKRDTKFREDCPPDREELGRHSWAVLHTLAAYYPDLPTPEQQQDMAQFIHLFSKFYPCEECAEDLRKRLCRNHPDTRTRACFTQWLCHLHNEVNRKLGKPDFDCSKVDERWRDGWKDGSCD

| SMILES | activity change, negative = inhibition [%] |
| --- | --- |
| O=C1c2cc(O)c(O)cc2S(=O)(=O)C1c1ccccc1 (stereo not drawn) | -13 |
| COc1ccc(-n2cnnc2SCc2cnc(-c3ccccc3)s2)cc1 | -99.2 |
| Cc1nc2ccc(NC(=O)c3ccco3)cc2nc1C | -98.9 |
| Oc1ccc(C2C[C@H]3CC[C@@H]2C3)cc1O (stereo partly drawn) | 0.253 |
| O=C(O)CCCN1C(=O)/C(=C\C(Cl)=C\c2ccccc2)SC1=S | -28.9 |
| CN(C)c1ccc(N2CC(C)(C)C2=O)cc1 | 9.24 |
| Cc1cccn2cc(-c3cccc(S(=O)(=O)N4CCCCC4)c3)nc12 | -98.3 |
| Cc1cc(C)c2ccc(N)nc2c1O | -14.6 |
| COc1cc(C)nc(Oc2ccc(/C=N/O)cc2)n1 | -95.2 |
| CCN1CCN(C(=O)Nc2ccc(Cc3ccc(NC(=O)N4CCN(CC)CC4)cc3)cc2)CC1 | -18.9 |
| COCc1nnc(NC(=O)c2ccc(S(=O)(=O)N3CCCc4ccccc43)cc2)o1 | -34.2 |
| CCCC(O)(c1ccc(OC)cc1)C(CN(C)C)c1ccccc1 (stereo not drawn) | 4.55 |
| Nc1ccccc1Nc1c(F)c(F)nc(F)c1Cl | -37.7 |
| Cc1ccc[n+](-c2nc([O-])sc2/C=N/Nc2ccc([N+](=O)[O-])cc2)c1 | -43.9 |
| O=C(CNC(=O)c1ccco1)Nc1ccc(N2CCCCCC2)cc1 | -0.183 |
| O=C(NCc1ccco1)C1CC(=O)N(c2ccc(O)cc2)C1 (stereo not drawn) | -85.4 |
| O=C(CN1CCN(c2ccc(O)cc2)CC1)Nc1cc(S(=O)(=O)N2CCCC2)ccc1Cl | -40.9 |

| SMILES | activity change, negative = inhibition [%] |
| --- | --- |
| COc1cc(/C=C/c2sc3ccccc3[n+]2CCCS(=O)(=O)[O-])ccc1O | -105 |
| Nc1nc(-c2ccc3c(c2)CCCC3)cs1 | -97 |
| COc1ccc2c(c1)c1ncn(CCc3ccccc3)c(=O)c1n2C | -0.427 |
| O=c1[nH]c(=S)[nH]c2sccc12 | -34.4 |
| Cc1ccc(CNC(=O)c2ccc(CS(=O)Cc3ccccc3Cl)o2)cc1 (stereo not drawn) | -1.87 |
| O=c1oc2c3c4c(cc2s1)CCCN4CCC3 | -13.7 |
| Cc1cccc(N2CCN(C(=O)Cn3sc4nc(C)cc(C)c4c3=O)CC2C)c1 (stereo not drawn) | -57.4 |
| CC(C)n1cc(C(=O)N2CCCC(N3CCN(c4cccc(Cl)c4)CC3)C2)cn1 (stereo not drawn) | -43.2 |
| Cc1ccc(N2CCN(S(=O)(=O)c3ccc4c(c3)NC(=O)C(C)C(=O)N4)CC2C)cc1 (stereo not drawn) | -30.2 |
| O=c1oc2ccccc2cc1-c1ccc(O)cc1O | 371 |
| Cn1cc(Cl)c(-c2n[nH]c(=S)n2-c2ccc(F)cc2)n1 | 18.2 |
| Cc1c(Cl)c(-c2n[nH]c(=S)n2CC(C)C)nn1C | -54.1 |
| CC(C)(C)c1ccc(C(=O)Oc2ccccc2CCC(=O)O)cc1 | -56 |
| CC(C)(C)c1ccc(Oc2ccc(N)cn2)cc1 | 49.2 |
| CC1CCN(C(=S)c2ccc(O)cc2)CC1 | -30 |
| CN(C)c1ccc(C(=O)N2CCCC2)cc1 | -10.3 |
